Measurements from the supplement of paper PMC10681739.

Legend:
ETS1 [1] = target: T1, ETS1 (UniProt P14921); assay: ETS1 binding intensity (PBM fluorescence), ETS1 alone (arbitrary fluorescence units); higher = stronger binding; conditions: ETS1 concentration 1 nM; RUNX1 concentration 0 nM
T1 sequence: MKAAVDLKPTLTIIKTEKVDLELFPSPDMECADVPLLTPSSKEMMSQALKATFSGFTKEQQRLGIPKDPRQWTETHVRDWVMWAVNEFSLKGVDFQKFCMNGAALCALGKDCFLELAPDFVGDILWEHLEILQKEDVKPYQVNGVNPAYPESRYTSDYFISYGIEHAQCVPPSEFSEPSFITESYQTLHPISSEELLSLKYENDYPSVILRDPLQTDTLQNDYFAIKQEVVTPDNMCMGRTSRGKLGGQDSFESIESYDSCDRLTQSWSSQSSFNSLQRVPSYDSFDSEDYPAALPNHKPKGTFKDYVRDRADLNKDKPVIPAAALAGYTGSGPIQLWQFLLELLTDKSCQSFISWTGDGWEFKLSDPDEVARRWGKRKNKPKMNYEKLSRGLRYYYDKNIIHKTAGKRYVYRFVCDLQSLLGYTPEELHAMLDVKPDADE

ETS1 [2] = target: T1, ETS1; assay: ETS1 binding intensity (PBM fluorescence) in presence of RUNX1, normalised to ETS1-only experiment (arbitrary fluorescence units); higher = stronger binding; conditions: ETS1 concentration 1 nM; RUNX1 concentration 25 nM
RUNX1 [3] = target: RUNX1 (UniProt Q01196); assay: RUNX1 binding intensity (PBM fluorescence) in presence of ETS1, normalised to RUNX1-only experiment (arbitrary fluorescence units); higher = stronger binding; conditions: RUNX1 concentration 2 nM; ETS1 concentration 25 nM
Experimental: (§1)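 Cooperative gcPBM on 36-bp genomic probes with neighbouring ETS1 and RUNX1 sites. Recombinant human RUNX1 (2 nM) was incubated alone or with ETS1 (25 nM) and detected with anti-RUNX1 antibody plus Alexa488 secondary. Values are medians over 4 replicate spots; the RUNX1+ETS1 data were normalised to the RUNX1-only data. The probes sit in constant array flanks that are not printed.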

RUNX1 [4] = target: RUNX1 (UniProt Q01196); assay: RUNX1 binding intensity (PBM fluorescence), RUNX1 alone (arbitrary fluorescence units); higher = stronger binding; conditions: RUNX1 concentration 2 nM; ETS1 concentration 0 nM
Experimental: as §1
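For RUNX1 binding intensity (PBM fluorescence) in presence of ETS1, normalised to RUNX1-only experiment in this document: Full-length recombinant human ETS1 or RUNX1 bound to double-stranded 36-bp genomic probes on microarrays, detected by protein-specific primary antibody and Alexa488 secondary, spot fluorescence as median of four replicate spots.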
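For RUNX1 binding intensity (PBM fluorescence), RUNX1 alone in this document: Full-length recombinant human RUNX1 bound to double-stranded 36-bp genomic probes on a high-density microarray, scored as Alexa488 fluorescence per spot via anti-RUNX1 antibody, median of four replicate spots.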

RUNX1, sequence (Q01196 whole entry): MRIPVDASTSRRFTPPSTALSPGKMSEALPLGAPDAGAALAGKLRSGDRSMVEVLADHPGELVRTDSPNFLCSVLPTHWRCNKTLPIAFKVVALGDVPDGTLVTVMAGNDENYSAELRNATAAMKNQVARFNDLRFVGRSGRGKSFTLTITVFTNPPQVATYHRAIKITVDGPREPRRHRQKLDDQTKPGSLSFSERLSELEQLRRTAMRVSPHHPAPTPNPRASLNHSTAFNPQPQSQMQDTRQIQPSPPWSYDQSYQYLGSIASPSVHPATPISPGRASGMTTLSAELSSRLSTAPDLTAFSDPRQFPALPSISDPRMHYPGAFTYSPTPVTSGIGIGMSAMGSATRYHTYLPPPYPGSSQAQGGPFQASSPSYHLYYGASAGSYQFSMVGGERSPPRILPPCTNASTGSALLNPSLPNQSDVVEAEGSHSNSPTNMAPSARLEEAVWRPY

| Sequence | ETS1 binding intensity (ETS1 [1]) | ETS1 binding intensity (ETS1 [2]) | RUNX1 binding intensity (RUNX1 [3]) | RUNX1 binding intensity (RUNX1 [4]) |
| --- | --- | --- | --- | --- |
| ATCTTACCCCGGAAATGACAACAGTGCCGCAAACTG | 7580 | 10400 | 1620 |  |
| AAACCAGAGGAAGTGGATTCCAACCACAAACCTCAC | 750 | 4210 | 2100 |  |
| CCTTTACTTCCTTTTACTTCTAACCACAGAATTAAA | 444 | 1810 | 14200 |  |
| AGTTGGTTCCTTCCGGTGGGTTTGTGGGCTTGGGGT | 1400 | 2230 | 1880 |  |
| AGCCAACAGGAAGCTGCAGAGACTAAACCACAGCAA | 1150 | 4930 | 1390 |  |
| AGATGCAGAACAGGAAGTGGTTTAGAAAGCCACTCT | 8980 | 13700 | 2720 |  |
| GCCGGGCACCCCGGAAGACCGCTGGGAACCGGCTTT | 1080 | 1070 | 1080 |  |
| CATACAGGATGCTGGGGTATGTAAAACAAACCACGG | 708 | 678 | 964 |  |
| TATTCTTCCTGTACTTAAGCTTGCTGGTGTGGTTTC | 397 | 492 | 1560 |  |
| GTTTGAAGGGAAGTGGGTGTTGACCTGCGGGCAACT | 483 | 948 | 969 |  |
| TTTACTGAGAGGAAGTGGTTCTTGTGGGTGAAGGTC | 2420 | 6070 | 1530 |  |
| AAAGAGGAAATCACGTACCCGAAAACCACATGCACA | 530 | 1370 | 928 |  |
| GAAATCACATCCTTTTGCAAAACCACAGGTGTTTTG | 409 | 1500 | 3340 |  |
| ACCTGTGTTCTGGCAGGATGTGGTTGACCTCAGCAG | 4140 | 18700 | 2700 |  |
| TTCTCATCCGGCCGGCTTGCTTTCCCCTGCGGTCGT | 394 | 641 | 1650 |  |
| CTACCGGAAATGCAGCACCACGTAAAATGCGGTCGG | 3650 | 15800 | 2050 |  |
| ACACACTGACTTCCTGTTGTGGGAGATAAAGTGTGG | 2500 | 2780 | 1730 |  |
| GAAAGGGTTCATCCAGGAAACCACAACCCAGTGCCG | 808 | 1820 | 2110 |  |
| CAACCTGCTATAAGGAAGTTAAACCGCAGCTCACCG | 718 | 5980 | 5610 |  |
| ACGACGTCCCGGAAGTGCTGCGGCAATGTTGCTCTT | 5570 | 6620 | 1470 |  |
| GACGGCCCCAGCGGAAGTGGTTGCCTTGGTTTGCGC | 9920 | 10300 | 2190 |  |
| TAAGAGATTTCCTGTAAAGGTAACCACCAGCAAAGA | 522 | 714 | 1230 |  |
| GAGGCCGAAAGGAAGTTTGAGGTTAAGCACAAGATG | 975 | 1900 | 1060 |  |
| GCATTGTGCTTCCGCTCGGGGAAAGACCGCTTACGG | 789 | 911 | 1590 |  |
| TGCGCCGCTTCCGCTGCCCGAGGAAGAGCCGCAGTC | 1090 | 1230 | 1870 |  |

| Sequence | ETS1 binding intensity (ETS1 [1]) | ETS1 binding intensity (ETS1 [2]) | RUNX1 binding intensity (RUNX1 [3]) | RUNX1 binding intensity (RUNX1 [4]) |
| --- | --- | --- | --- | --- |
| AAGGCGGTACTTCCTCCAGCATTTGCCGCAAGTTAT | 417 | 535 | 1250 |  |
| CACCCAGTTTGAACTTCCTGGCGGTTTTGTTTACAC | 673 | 853 | 1730 |  |
| CCAGGGCCGGAAGTGCTGGTGGTGGTTTCCATCATG | 8960 | 13900 | 1750 |  |
| TGGTTTCTCACTGGCGGATGTGGGTGGGTCGCCTCC | 4130 | 6390 | 1100 |  |
| GCTCATTTATGCATCCTGTGGTCTGTGTGTGTTTCG | 569 | 831 | 1390 |  |
| CGGTCAGGTCGCAGGAAACCACAGCGGCAGCGCGGC | 732 | 1870 | 1840 |  |
| GGCTGGCCTAGGAACTTCCGCCACAAGTCCCGCCCC | 1860 | 2220 | 1390 |  |
| GGCACTTCCGGTCCTGACCTGAAGCGGTAACCGTCA | 8390 | 8600 | 1820 |  |
| CAGAGAGCGGACTTCCGCGACGCGGGTAAGCCGGGC | 498 | 368 | 894 |  |
| GCCATCCGCAGGACTCCGCGTTCTCGCGGTAAGTGG | 384 | 464 |  |  |
| GGCAGCCGATGCATCCTGCGGTGTGTGGCCCTCAGA |  |  | 1040 | 787 |
| CCAGCGGAAAGCCGGTCAGGGGGAACCGCGGCGGGG |  |  | 758 | 893 |
| CCGGGACAGGAAGAGGCTGGGGACCGCGGCGAAGGT |  |  | 1030 | 710 |
| AGTCGGAAGCCATCTGCCCCAACTTGCGGTCTTCAC |  |  | 1080 | 1070 |
| CCTCCGGAACGGCGCGGGGGATTGTGGGGTGTAGGG |  |  | 761 | 910 |
| ACCCAGTAGGGGCCAGGATGTGGTGAAAAGAGAATT |  |  | 1020 | 728 |
| GCTAACGGAACCAGCACGCGGCCACCGCAGGAACCT |  |  | 869 | 853 |
| CCTGAAGCTCATGCGGAAAACCCACAAAGGGGTGCC |  |  | 828 | 932 |
| GGGATCCTTCCGCTCCGGGTTAACCCCGACCGCGCC |  |  | 1620 | 795 |
| GCCTCCTTCCTGGGCTCCTTTAAGAGGGTGGTAACG |  |  | 1130 | 743 |
| AGAGCCACATCCCGCGCAGAGGACCGCGGCGACCGG |  |  | 927 | 764 |
| ATGTCAGGAAGAGGCTCAGGGCTGTGGTTTCTCTGT |  |  | 1070 | 979 |
| TGGCTGTGTCCCGGAAGTGGTCATAAGCTGGGTCCC |  |  | 2470 | 730 |
| GCCACACTGGCGGAAATGGTGGTTACTGTTCGAGCC |  |  | 1560 | 711 |
| ACCGAAAACAGGGCCTTCCGCGGTTATACAGATCCT |  |  | 998 | 868 |
